# Measured values reported in PubChem BioAssay (NCI).
# This is part of a sample that, as a whole, favours compounds with a hit. Of some 83,000 tested, about 20% had one in any assay.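 Step 1: grow cells in 96-well plates. Step 2: add test compound at a single concentration. Step 3: incubate 48 h. Step 4: record percent growth.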 Values without a mark were called inactive. The source made the active and inactive calls. The calls were made as follows: active = growth percent below 10; inactive = the rest.
# What was measured:
# Assay in all cases: NCI-60 one-dose screen, 48 h (100 = growth as untreated, 0 = no growth, -100 = all killed)
# Conditions in all cases: 10 µM unless noted
# DU-145 prostate = system: DU-145 prostate
# K-562 leukemia = system: K-562 leukemia
# MALME-3M melanoma = system: MALME-3M melanoma
# MDA-MB-231 breast = system: MDA-MB-231 breast
# RXF 393 renal = system: RXF 393 renal
# SF-268 CNS = system: SF-268 CNS
# SF-295 CNS = system: SF-295 CNS
# SF-539 CNS = system: SF-539 CNS
# UACC-257 melanoma = system: UACC-257 melanoma
# HCT-15 colon = system: HCT-15 colon
# HT29 colon = system: HT29 colon
# SNB-75 CNS = system: SNB-75 CNS
# SNB-19 CNS = system: SNB-19 CNS
# U251 CNS = system: U251 CNS
# PC-3 prostate = system: PC-3 prostate
# SK-MEL-5 melanoma = system: SK-MEL-5 melanoma
# UACC-62 melanoma = system: UACC-62 melanoma
# LOX IMVI melanoma = system: LOX IMVI melanoma
# SK-MEL-28 melanoma = system: SK-MEL-28 melanoma
SMILES,growth (DU-145 prostate),growth (K-562 leukemia),growth (MALME-3M melanoma),growth (MDA-MB-231 breast),growth (RXF 393 renal),growth (SF-268 CNS),growth (SF-295 CNS),growth (SF-539 CNS),growth (UACC-257 melanoma),growth (HCT-15 colon),growth (HT29 colon),growth (SNB-75 CNS),growth (SNB-19 CNS),growth (U251 CNS),growth (PC-3 prostate),growth (SK-MEL-5 melanoma),growth (UACC-62 melanoma),growth (LOX IMVI melanoma),growth (SK-MEL-28 melanoma)
COc1ccc2c(c1)C(=O)/C(=C/c1cccc(OCC(=O)Nc3nc(C)c(C)s3)c1)O2,-76.3% (active),-72.2% (active),-58% (active),-25.1% (active),-57.2% (active),-45.5% (active),-82.7% (active),-80.6% (active),37%,12.3%,-82.2% (active),-95.3% (active),80.6%,0% (active),-85.4% (active),40.4%,47.1%,-63.9% (active),11.2%
COc1ccc(-c2nc(SCCC(C)C)nc(N/N=C\c3ccccc3O)c2C#N)cc1,95.7%,91.6%,89.6%,85.1%,76.1%,78%,94.2%,90.9%,89.8%,86.6%,103%,74.8%,72.4%,60.5%,92.3%,94.2%,90%,84.6%,99.1%
CC1(c2ccccc2)NC(=O)N(NC(=O)CSc2nc(-c3cccs3)nc3ccccc23)C1=O (configuration not stated),106%,88.8%,100%,90.9%,78.1%,97.8%,99.3%,95%,83.5%,91.2%,108%,96.4%,92.2%,94.6%,90.8%,–,69%,95.9%,115%
CN(C)CC1C(=O)O[C@H]2[C@H]1CC/C(COC(=O)c1cc3ccccc3[nH]1)=C\CC[C@@]1(C)O[C@@H]21 (some centres not stated),-17.7% (active),-11.4% (active),-44.2% (active),-41.2% (active),-72.2% (active),-59.7% (active),32.4%,-37.7% (active),-86% (active),-57.9% (active),-75.7% (active),-59.6% (active),49.5%,-60.9% (active),-23.7% (active),-98.6% (active),-52% (active),-92.7% (active),-59.1% (active)
Cc1cc(C)c2c(-c3nnc(N)s3)cc(=O)oc2c1,108%,93%,106%,101%,109%,99.9%,98.7%,90.5%,107%,98.4%,112%,98.8%,99.4%,103%,98.9%,98.5%,89.8%,96.7%,104%
COc1ccc(-c2nc(SCC(=O)Nc3nc(-c4ccccc4)cs3)[nH]c(=O)c2C#N)cc1,118%,93.5%,90.1%,95.1%,96.6%,95.9%,96.3%,103%,109%,109%,115%,70.4%,109%,103%,86%,102%,92.1%,92.9%,104%
C#Cc1cccc(NC(=O)c2ccc(NC(=O)CCl)cc2)c1,42.4% [8.25 µM],7.87% [8.25 µM] (active),-83.5% [8.25 µM] (active),-22.8% [8.25 µM] (active),47.9% [8.25 µM],-8.76% [8.25 µM] (active),75.4% [8.25 µM],-94.7% [8.25 µM] (active),43.3% [8.25 µM],-57% [8.25 µM] (active),34.5% [8.25 µM],32.2% [8.25 µM],8.27% [8.25 µM] (active),-90.1% [8.25 µM] (active),-46.6% [8.25 µM] (active),-56.7% [8.25 µM] (active),7.2% [8.25 µM] (active),-77.5% [8.25 µM] (active),54% [8.25 µM]
CC1CC2Oc3ccc(Cl)cc3C(=O)N2O1 (configuration not stated),102%,107%,118%,102%,119%,103%,104%,102%,118%,99.2%,105%,101%,112%,108%,97.1%,102%,108%,98.2%,118%
CC(C)(C)C(CCc1ccc(Cl)cc1)N1CCN(C2CCCCC2)CC1 (configuration not stated),25.3%,9.18% (active),83.4%,12.3%,83.2%,43.8%,72.6%,81.2%,51.4%,38.1%,12.6%,77.7%,70.6%,38.1%,27.7%,46.4%,46.8%,-20.3% (active),83.1%
O=C(CC(SCc1ccccc1)c1ccccc1)c1ccccc1 (configuration not stated),95.5%,95.3%,98.5%,98.1%,86.4%,87.6%,94.1%,99%,111%,74.4%,86.8%,87.9%,88.6%,86.5%,88.8%,97.3%,85.3%,85.6%,105%
COc1ccccc1N1C(=O)/C(=C/C2=Cc3ccccc3OC2)SC1=S,100%,75%,92.9%,88.1%,103%,109%,91.5%,103%,100%,65.3%,99.6%,97.8%,91.1%,95.7%,77.1%,97.7%,86%,105%,92.8%
COc1cc(-c2n/c(=C\c3c(O)[nH]c4ccc(Cl)cc34)cc3c2=Nc2ccccc2-3)cc(OC)c1OC,-15.4% (active),3.48% (active),-40.3% (active),-14.9% (active),-70.3% (active),-11.8% (active),7.89% (active),31.2%,27.2%,28.4%,-11.2% (active),-4.26% (active),14.9%,-84.3% (active),-13.1% (active),44.7%,2.11% (active),-63.6% (active),16.5%
